# Results: the supplement of paper PMC4466140
# B1: unnamed (peptide)
# chain: RAPPPVPKKPSSRIA
# B2: unnamed (peptide)
# chain: DKKTKPTPPPKPSHL
# Legend:
# Assay in all cases: SPOT peptide array binding signal intensity (averaged, normalized) (arbitrary units (background-subtracted, floor 0; scale differs between SH3 domains)); higher = stronger binding of the SH3 domain to the peptide
# AgAbp1 = target: AgAbp1
# In short: (§1)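 Detection of bound protein relied on anti-GST antibody, an HRP anti-mouse secondary and luminol, with imaging and quantification in Genespotter. The bound protein was GST-fused SH3 domains from four yeast species, incubated at 10 μg/ml overnight at 4°C in TBS-based blocking buffer on cellulose membranes carrying synthetic 15-mer peptides with cysteines replaced by serines. Binding signal is normalized, background-subtracted spot intensity averaged over replicates, in arbitrary units that differ between domains.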
# AgBbc1 = target: AgBbc1
# In short: as §1
# AgBem1-D1 = target: AgBem1-D1
# In short: as §1
# AgBzz1-D1 = target: AgBzz1-D1
# In short: as §1
# AgBzz1-D2 = target: AgBzz1-D2
# In short: as §1
# AgCyk3 = target: AgCyk3
# In short: as §1
# AgFus1 = target: AgFus1
# In short: as §1
# AgHof1 = target: AgHof1
# In short: as §1
# AgHse1 = target: AgHse1
# In short: as §1
# AgLsb1 = target: AgLsb1
# In short: as §1
# AgLsb4 = target: AgLsb4
# In short: as §1
# AgMyo5 = target: AgMyo5
# In short: as §1
# AgNbp2 = target: AgNbp2
# In short: as §1
# AgRvs167 = target: AgRvs167
# In short: as §1
# AgSho1 = target: AgSho1
# In short: as §1
# AgSla1-D1-D2 = target: AgSla1-D1-D2
# In short: as §1
# AgSla1-D3 = target: AgSla1-D3
# In short: as §1
# CaAbp1-D1 = target: CaAbp1-D1
# In short: as §1
# CaAbp1-D2 = target: CaAbp1-D2
# In short: as §1
# CaBbc1 = target: CaBbc1
# In short: as §1
# CaBem1-D1 = target: CaBem1-D1
# In short: as §1
# CaBzz1-D1 = target: CaBzz1-D1
# In short: as §1
# CaBzz1-D2 = target: CaBzz1-D2
# In short: as §1
# CaCyk3 = target: CaCyk3
# In short: as §1
# CaFus1 = target: CaFus1
# In short: as §1
# CaHof1 = target: CaHof1
# In short: as §1
# CaHse1 = target: CaHse1
# In short: as §1
# CaLsb1 = target: CaLsb1
# In short: as §1
# CaLsb4 = target: CaLsb4
# In short: as §1
# CaMyo5 = target: CaMyo5
# In short: as §1
# CaNbp2 = target: CaNbp2
# In short: as §1
# CaRvs167 = target: CaRvs167
# In short: as §1
# CaRvs167-3 = target: CaRvs167-3
# In short: as §1
# CaSho1 = target: CaSho1
# In short: as §1
# CaSla1-D1-D2 = target: CaSla1-D1-D2
# In short: as §1
# CaSla1-D3 = target: CaSla1-D3
# In short: as §1
# ScAbp1 = target: ScAbp1
# In short: as §1
# ScBbc1 = target: ScBbc1
# In short: as §1
# ScBem1-D1 = target: ScBem1-D1
# In short: as §1
# ScBzz1-D1 = target: ScBzz1-D1
# In short: as §1
# ScBzz1-D2 = target: ScBzz1-D2
# In short: as §1
# ScCyk3 = target: ScCyk3
# In short: as §1
# ScFus1 = target: ScFus1
# In short: as §1
# ScHof1 = target: ScHof1
# In short: as §1
# ScHse1 = target: ScHse1
# In short: as §1
# ScLsb1 = target: ScLsb1
# In short: as §1
# ScLsb2 = target: ScLsb2
# In short: as §1
# ScLsb3 = target: ScLsb3
# In short: as §1
# ScLsb4 = target: ScLsb4
# In short: as §1
# ScMyo3 = target: ScMyo3
# In short: as §1
# ScMyo5 = target: ScMyo5
# In short: as §1
# ScNbp2 = target: ScNbp2
# In short: as §1
# ScPex13 = target: ScPex13
# In short: as §1
# ScRvs167 = target: ScRvs167
# In short: as §1
# ScSho1 = target: ScSho1
# In short: as §1
# ScSla1-D1-D2 = target: ScSla1-D1-D2
# In short: as §1
# ScSla1-D3 = target: ScSla1-D3
# In short: as §1
# SpAbp1-D1 = target: SpAbp1-D1
# In short: as §1
# SpBbc1 = target: SpBbc1
# In short: as §1
# SpBzz1-D1 = target: SpBzz1-D1
# In short: as §1
# SpBzz1-D2 = target: SpBzz1-D2
# In short: as §1
# SpCyk3 = target: SpCyk3
# In short: as §1
# SpHof1 = target: SpHof1
# In short: as §1
# SpHof1-2 = target: SpHof1-2
# In short: as §1
# SpHof1-3 = target: SpHof1-3
# In short: as §1
# SpHse1 = target: SpHse1
# In short: as §1
# SpLsb1 = target: SpLsb1
# In short: as §1
# SpLsb4 = target: SpLsb4
# In short: as §1
# SpMyo1 = target: SpMyo1
# In short: as §1
# SpNbp2 = target: SpNbp2
# In short: as §1
# SpPex13 = target: SpPex13
# In short: as §1
# SpRvs167 = target: SpRvs167
# In short: as §1
# SpSla1-D1-D2 = target: SpSla1-D1-D2
# In short: as §1
# SpSla1-D3 = target: SpSla1-D3
# In short: as §1
binder,measurement,setting,value
B1,SPOT peptide array binding signal intensity,AgAbp1,8420
same,SPOT peptide array binding signal intensity,AgBbc1,1600
same,SPOT peptide array binding signal intensity,AgBem1-D1,51.5
same,SPOT peptide array binding signal intensity,AgBzz1-D1,3320
same,SPOT peptide array binding signal intensity,AgBzz1-D2,373
same,SPOT peptide array binding signal intensity,AgCyk3,≤ 0
same,SPOT peptide array binding signal intensity,AgFus1,≤ 0
same,SPOT peptide array binding signal intensity,AgHof1,415
same,SPOT peptide array binding signal intensity,AgHse1,102
same,SPOT peptide array binding signal intensity,AgLsb1,676
same,SPOT peptide array binding signal intensity,AgLsb4,48
same,SPOT peptide array binding signal intensity,AgMyo5,36.8
same,SPOT peptide array binding signal intensity,AgNbp2,3960
same,SPOT peptide array binding signal intensity,AgRvs167,230
same,SPOT peptide array binding signal intensity,AgSho1,296
same,SPOT peptide array binding signal intensity,AgSla1-D1-D2,≤ 0
same,SPOT peptide array binding signal intensity,AgSla1-D3,380
same,SPOT peptide array binding signal intensity,CaAbp1-D1,2320
same,SPOT peptide array binding signal intensity,CaAbp1-D2,4330
same,SPOT peptide array binding signal intensity,CaBbc1,1870
same,SPOT peptide array binding signal intensity,CaBem1-D1,12.5
same,SPOT peptide array binding signal intensity,CaBzz1-D1,5970
same,SPOT peptide array binding signal intensity,CaBzz1-D2,2940
same,SPOT peptide array binding signal intensity,CaCyk3,61.5
same,SPOT peptide array binding signal intensity,CaFus1,28.5
same,SPOT peptide array binding signal intensity,CaHof1,≤ 0
same,SPOT peptide array binding signal intensity,CaHse1,1200
same,SPOT peptide array binding signal intensity,CaLsb1,0.5
same,SPOT peptide array binding signal intensity,CaLsb4,2220
same,SPOT peptide array binding signal intensity,CaMyo5,2.5
same,SPOT peptide array binding signal intensity,CaNbp2,1040
same,SPOT peptide array binding signal intensity,CaRvs167,170
same,SPOT peptide array binding signal intensity,CaRvs167-3,1
same,SPOT peptide array binding signal intensity,CaSho1,94
same,SPOT peptide array binding signal intensity,CaSla1-D1-D2,3890
same,SPOT peptide array binding signal intensity,CaSla1-D3,250
same,SPOT peptide array binding signal intensity,ScAbp1,2860
same,SPOT peptide array binding signal intensity,ScBbc1,270
same,SPOT peptide array binding signal intensity,ScBem1-D1,9
same,SPOT peptide array binding signal intensity,ScBzz1-D1,565
same,SPOT peptide array binding signal intensity,ScBzz1-D2,33
same,SPOT peptide array binding signal intensity,ScCyk3,7
same,SPOT peptide array binding signal intensity,ScFus1,1
same,SPOT peptide array binding signal intensity,ScHof1,1.5
same,SPOT peptide array binding signal intensity,ScHse1,≤ 0
same,SPOT peptide array binding signal intensity,ScLsb1,452
same,SPOT peptide array binding signal intensity,ScLsb2,1030
same,SPOT peptide array binding signal intensity,ScLsb3,4390
same,SPOT peptide array binding signal intensity,ScLsb4,52.5
same,SPOT peptide array binding signal intensity,ScMyo3,80.5
same,SPOT peptide array binding signal intensity,ScMyo5,50.2
same,SPOT peptide array binding signal intensity,ScNbp2,5230
same,SPOT peptide array binding signal intensity,ScPex13,869
same,SPOT peptide array binding signal intensity,ScRvs167,1400
same,SPOT peptide array binding signal intensity,ScSho1,2740
same,SPOT peptide array binding signal intensity,ScSla1-D1-D2,2100
same,SPOT peptide array binding signal intensity,ScSla1-D3,331
same,SPOT peptide array binding signal intensity,SpAbp1-D1,2240
same,SPOT peptide array binding signal intensity,SpBbc1,26
same,SPOT peptide array binding signal intensity,SpBzz1-D1,2030
B2,SPOT peptide array binding signal intensity,CaNbp2,≤ 0
same,SPOT peptide array binding signal intensity,CaRvs167,0.333
same,SPOT peptide array binding signal intensity,CaRvs167-3,3.5
same,SPOT peptide array binding signal intensity,CaSho1,24
same,SPOT peptide array binding signal intensity,CaSla1-D1-D2,≤ 0
same,SPOT peptide array binding signal intensity,CaSla1-D3,≤ 0
same,SPOT peptide array binding signal intensity,ScAbp1,2120
same,SPOT peptide array binding signal intensity,ScBbc1,≤ 0
same,SPOT peptide array binding signal intensity,ScBem1-D1,≤ 0
same,SPOT peptide array binding signal intensity,ScBzz1-D1,1
same,SPOT peptide array binding signal intensity,ScBzz1-D2,46.5
same,SPOT peptide array binding signal intensity,ScCyk3,≤ 0
same,SPOT peptide array binding signal intensity,ScFus1,1
same,SPOT peptide array binding signal intensity,ScHof1,1.5
same,SPOT peptide array binding signal intensity,ScHse1,16.5
same,SPOT peptide array binding signal intensity,ScLsb1,≤ 0
same,SPOT peptide array binding signal intensity,ScLsb2,≤ 0
same,SPOT peptide array binding signal intensity,ScLsb3,1270
same,SPOT peptide array binding signal intensity,ScLsb4,≤ 0
same,SPOT peptide array binding signal intensity,ScMyo3,0.5
same,SPOT peptide array binding signal intensity,ScMyo5,≤ 0
same,SPOT peptide array binding signal intensity,ScNbp2,4
same,SPOT peptide array binding signal intensity,ScPex13,138
same,SPOT peptide array binding signal intensity,ScRvs167,≤ 0
same,SPOT peptide array binding signal intensity,ScSho1,280
same,SPOT peptide array binding signal intensity,ScSla1-D1-D2,≤ 0
same,SPOT peptide array binding signal intensity,ScSla1-D3,3
same,SPOT peptide array binding signal intensity,SpAbp1-D1,2240
same,SPOT peptide array binding signal intensity,SpBbc1,3.5
same,SPOT peptide array binding signal intensity,SpBzz1-D1,235
same,SPOT peptide array binding signal intensity,SpBzz1-D2,≤ 0
same,SPOT peptide array binding signal intensity,SpCyk3,≤ 0
same,SPOT peptide array binding signal intensity,SpHof1,0.75
same,SPOT peptide array binding signal intensity,SpHof1-2,6.5
same,SPOT peptide array binding signal intensity,SpHof1-3,86
same,SPOT peptide array binding signal intensity,SpHse1,0.75
same,SPOT peptide array binding signal intensity,SpLsb1,138
same,SPOT peptide array binding signal intensity,SpLsb4,≤ 0
same,SPOT peptide array binding signal intensity,SpMyo1,≤ 0
same,SPOT peptide array binding signal intensity,SpNbp2,≤ 0
same,SPOT peptide array binding signal intensity,SpPex13,1.5
same,SPOT peptide array binding signal intensity,SpRvs167,33.3
same,SPOT peptide array binding signal intensity,SpSla1-D1-D2,≤ 0
same,SPOT peptide array binding signal intensity,SpSla1-D3,1
